Holding throughout (test): yeast three-hybrid, YBZ-1, SC-Leu-His + 0.5 mM 3-AT, 4 days
What all share (details): tags: N-Gal4 AD-HA kept; label: inside an RPR1-promoter hybrid RNA with tandem MS2 sites; ssRNA

In one assay the target is PUM1 PUF domain R5-GQS (Homo sapiens, UniProt Q14671 828-1176, C1007G;R1008Q;Q1011S). The method in brief: (§1)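 Matching RNA elements and Pumilio-1 PUF domain libraries, randomized at the three base-contacting residues of every repeat, were co-expressed from a centromeric plasmid in strain YBZ-1 (LexA–MS2 coat fusion, HIS3 reporter). The repeat regions were PCR-amplified and Illumina-sequenced from cells grown four days on SC-Leu (input) or SC-Leu-His + 0.5 mM 3-AT (selection). The interaction score is the log change in variant frequency from input to selection. It is computed in log2, with a pseudocount of 1 for absent variants.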

The target of another assay is PUM1 PUF domain R5-KHT (Homo sapiens, UniProt Q14671 828-1176, C1007K;R1008H;Q1011T). The method in brief: as §1
The next assay concerns the target T1, PUM1 PUF domain R6-SFR (Homo sapiens, UniProt Q14671 828-1176, N1043S;Y1044F;Q1047R).
T1 sequence: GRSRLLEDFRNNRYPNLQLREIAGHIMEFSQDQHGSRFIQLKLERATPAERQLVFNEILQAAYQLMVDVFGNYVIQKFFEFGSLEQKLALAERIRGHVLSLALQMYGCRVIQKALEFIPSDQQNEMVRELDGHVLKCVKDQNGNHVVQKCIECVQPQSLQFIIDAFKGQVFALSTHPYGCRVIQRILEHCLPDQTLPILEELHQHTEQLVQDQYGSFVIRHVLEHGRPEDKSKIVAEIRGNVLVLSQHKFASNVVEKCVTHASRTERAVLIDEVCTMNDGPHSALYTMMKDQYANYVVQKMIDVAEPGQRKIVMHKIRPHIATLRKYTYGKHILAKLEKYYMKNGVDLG
The method, boiled down: as §1

A further assay has as its target PUM1 PUF domain R5-KKL (Homo sapiens, UniProt Q14671 828-1176, C1007K;R1008K;Q1011L). The method in brief:
as §1

In another assay the target is PUM1 PUF domain R5-EKC (Homo sapiens, UniProt Q14671 828-1176, C1007E;R1008K;Q1011C). The method, boiled down:
as §1

The target of the next assay is PUM1 PUF domain R5-NRF (Homo sapiens, UniProt Q14671 828-1176, C1007N;Q1011F). The method, boiled down: as §1
In another assay the target is PUM1 PUF domain R1-RVV (Homo sapiens, UniProt Q14671 828-1176, S863R;R864V;Q867V). The method in brief: as §1
The next assay deals with PUM1 PUF domain R3-SLE (Homo sapiens, UniProt Q14671 828-1176, C935S;R936L;Q939E). The method in brief:
as §1

A further assay deals with PUM1 PUF domain R8-RWV (Homo sapiens, UniProt Q14671 828-1176, N1122R;Y1123W;Q1126V). The method in brief:
as §1

In a further assay the target is PUM1 PUF domain R8-KFP (Homo sapiens, UniProt Q14671 828-1176, N1122K;Y1123F;Q1126P). The method in brief:
as §1

The target in another assay is PUM1 PUF domain R3-DRL (Homo sapiens, UniProt Q14671 828-1176, C935D;Q939L). The method in brief:
as §1

The target in the next assay is PUM1 PUF domain R4-DFA (Homo sapiens, UniProt Q14671 828-1176, N971D;H972F;Q975A). The method in brief: as §1
For a further assay, the target named is PUM1 PUF domain R5-KWG (Homo sapiens, UniProt Q14671 828-1176, C1007K;R1008W;Q1011G). The method in brief:
as §1

A further assay deals with PUM1 PUF domain R5-RGD (Homo sapiens, UniProt Q14671 828-1176, C1007R;R1008G;Q1011D). The method in brief:
as §1

For a further assay, the target named is PUM1 PUF domain R5-DFW (Homo sapiens, UniProt Q14671 828-1176, C1007D;R1008F;Q1011W). The method, boiled down: as §1
The target in a further assay is PUM1 PUF domain R7-GVK (Homo sapiens, UniProt Q14671 828-1176, S1079G;N1080V;E1083K). The method, boiled down:
as §1

The target of a further assay is PUM1 PUF domain R7-GTR (Homo sapiens, UniProt Q14671 828-1176, S1079G;N1080T;E1083R). The method in brief:
as §1

A further assay addresses PUM1 PUF domain R1-YQR (Homo sapiens, UniProt Q14671 828-1176, S863Y;R864Q;Q867R). The method in brief: as §1
For a further assay, the target named is PUM1 PUF domain R3-RST (Homo sapiens, UniProt Q14671 828-1176, C935R;R936S;Q939T). The method, boiled down:
as §1

The next assay addresses PUM1 PUF domain R3-RDR (Homo sapiens, UniProt Q14671 828-1176, C935R;R936D;Q939R). The method in brief: as §1

Consider “GGCUAGAACUAGUGGAUCCCCCGGCGCCCGGCGGCUCGAGCCCGGGUAAGUGUGAAUAGUCUGCAUGCCGCCGGGCGCCAUGCCUGCAGGUCGACUCUAGAAAACAUG”, for which the binding signal is 2.15 log2 enrichment (interaction score) with PUM1 PUF domain R5-GQS and 2.38 log2 enrichment (interaction score) in the assay with PUM1 PUF domain R5-KHT.
As for “GGCUAGAACUAGUGGAUCCCCCGGCGCCCGGCGGCUCGAGCCCGGGUAAGUGCAAAUAGUCUGCAUGCCGCCGGGCGCCAUGCCUGCAGGUCGACUCUAGAAAACAUG”, the binding signal with PUM1 PUF domain R6-SFR is 7.11 log2 enrichment (interaction score).
With “GGCUAGAACUAGUGGAUCCCCCGGCGCCCGGCGGCUCGAGCCCGGGUAAGUGUUAAUAGUCUGCAUGCCGCCGGGCGCCAUGCCUGCAGGUCGACUCUAGAAAACAUG”, the binding signal with PUM1 PUF domain R5-KKL is 2.25 log2 enrichment (interaction score); with PUM1 PUF domain R5-EKC, 2.3 log2 enrichment (interaction score); with PUM1 PUF domain R5-NRF, 5.64 log2 enrichment (interaction score).
“GGCUAGAACUAGUGGAUCCCCCGGCGCCCGGCGGCUCGAGCCCGGGUAAGUGUAAAUCGUCUGCAUGCCGCCGGGCGCCAUGCCUGCAGGUCGACUCUAGAAAACAUG”: the binding signal with PUM1 PUF domain R1-RVV was 2.37 log2 enrichment (interaction score).
For the sequence “GGCUAGAACUAGUGGAUCCCCCGGCGCCCGGCGGCUCGAGCCCGGGUAAGUGUAAGUAGUCUGCAUGCCGCCGGGCGCCAUGCCUGCAGGUCGACUCUAGAAAACAUG”, the binding signal with PUM1 PUF domain R3-SLE was 3.8 log2 enrichment (interaction score).
In the case of “GGCUAGAACUAGUGGAUCCCCCGGCGCCCGGCGGCUCGAGCCCGGGUAAGCGUAAAUAGUCUGCAUGCCGCCGGGCGCCAUGCCUGCAGGUCGACUCUAGAAAACAUG”, the binding signal with PUM1 PUF domain R8-RWV was 5.22 log2 enrichment (interaction score); with PUM1 PUF domain R8-KFP, 3.9 log2 enrichment (interaction score).
Turning to “GGCUAGAACUAGUGGAUCCCCCGGCGCCCGGCGGCUCGAGCCCGGGUAAGUGUAAAUAGUCUGCAUGCCGCCGGGCGCCAUGCCUGCAGGUCGACUCUAGAAAACAUG”, the binding signal was 5.01 log2 enrichment (interaction score) with PUM1 PUF domain R8-RWV; 3.39 log2 enrichment (interaction score) with PUM1 PUF domain R5-GQS; 3.71 log2 enrichment (interaction score) with PUM1 PUF domain R3-DRL; 2.78 log2 enrichment (interaction score) with PUM1 PUF domain R4-DFA; 6.56 log2 enrichment (interaction score) in the assay with PUM1 PUF domain R6-SFR; 4.88 log2 enrichment (interaction score) with PUM1 PUF domain R8-KFP.
On to “GGCUAGAACUAGUGGAUCCCCCGGCGCCCGGCGGCUCGAGCCCGGGUAAGUGUCAAUAGUCUGCAUGCCGCCGGGCGCCAUGCCUGCAGGUCGACUCUAGAAAACAUG”, for which the binding signal in the assay with PUM1 PUF domain R5-KKL was 2.13 log2 enrichment (interaction score); in the assay with PUM1 PUF domain R5-EKC it was 2.59 log2 enrichment (interaction score); with PUM1 PUF domain R5-KWG, 4.46 log2 enrichment (interaction score); with PUM1 PUF domain R5-RGD, 3.87 log2 enrichment (interaction score); with PUM1 PUF domain R5-DFW it was 2.86 log2 enrichment (interaction score).
Consider “GGCUAGAACUAGUGGAUCCCCCGGCGCCCGGCGGCUCGAGCCCGGGUAAGUUUAAAUAGUCUGCAUGCCGCCGGGCGCCAUGCCUGCAGGUCGACUCUAGAAAACAUG”, for which the binding signal in the assay with PUM1 PUF domain R7-GVK was 4.74 log2 enrichment (interaction score); in the assay with PUM1 PUF domain R7-GTR it was 4.38 log2 enrichment (interaction score).
With “GGCUAGAACUAGUGGAUCCCCCGGCGCCCGGCGGCUCGAGCCCGGGUAAGUGUACAUAGUCUGCAUGCCGCCGGGCGCCAUGCCUGCAGGUCGACUCUAGAAAACAUG”, in the assay with PUM1 PUF domain R4-DFA, the binding signal was 6.02 log2 enrichment (interaction score).
Take “GGCUAGAACUAGUGGAUCCCCCGGCGCCCGGCGGCUCGAGCCCGGGUAAGUGUAAAUUGUCUGCAUGCCGCCGGGCGCCAUGCCUGCAGGUCGACUCUAGAAAACAUG”: the binding signal in the assay with PUM1 PUF domain R1-YQR is 6.49 log2 enrichment (interaction score); in the assay with PUM1 PUF domain R1-RVV it was 2.58 log2 enrichment (interaction score).
In the case of “GGCUAGAACUAGUGGAUCCCCCGGCGCCCGGCGGCUCGAGCCCGGGUAAGUGUAAUUAGUCUGCAUGCCGCCGGGCGCCAUGCCUGCAGGUCGACUCUAGAAAACAUG”, the binding signal was 2.83 log2 enrichment (interaction score) with PUM1 PUF domain R3-RST and 4.8 log2 enrichment (interaction score) with PUM1 PUF domain R3-RDR.
